# What was measured:
# Assay in all cases: thermal shift delta Tm vs DMSO control; higher = stronger stabilization (binding)
# Conditions in all cases: 12.5 µM; protein concentration 2 µM
# LOC_OS04G57630-cb004 = test system: LOC_OS04G57630-cb004
# Method in brief: (§1)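 Heating from 25°C to 95°C at 0.05°C/s, fluorescence was recorded for 19.5 μl wells of 2 μM E. coli-expressed, purified rice kinase domain in 100 mM potassium phosphate pH 7.5, 150 mM NaCl, 10% glycerol and 5 × SYPRO Orange with compound in DMSO. Boltzmann fits gave melting temperatures for this differential scanning fluorimetry assay. The shift reported is the mean of three replicates against the DMSO-only protein.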
# LOC_OS05G07850-cb002 = test system: LOC_OS05G07850-cb002
# Method in brief: as §1
# LOC_OS05G16824-cb004 = test system: LOC_OS05G16824-cb004
# Method in brief: as §1
# LOC_OS05G28520-cb001 = test system: LOC_OS05G28520-cb001
# Method in brief: as §1
# LOC_OS05G30820-cb001 = test system: LOC_OS05G30820-cb001
# Method in brief: as §1
# LOC_OS05G43570-cb004 = test system: LOC_OS05G43570-cb004
# Method in brief: as §1
# LOC_OS06G16330-cb003 = test system: LOC_OS06G16330-cb003
# Method in brief: as §1
# LOC_OS06G22820-cb001 = test system: T1, LOC_OS06G22820-cb001
# T1 sequence (whole entry): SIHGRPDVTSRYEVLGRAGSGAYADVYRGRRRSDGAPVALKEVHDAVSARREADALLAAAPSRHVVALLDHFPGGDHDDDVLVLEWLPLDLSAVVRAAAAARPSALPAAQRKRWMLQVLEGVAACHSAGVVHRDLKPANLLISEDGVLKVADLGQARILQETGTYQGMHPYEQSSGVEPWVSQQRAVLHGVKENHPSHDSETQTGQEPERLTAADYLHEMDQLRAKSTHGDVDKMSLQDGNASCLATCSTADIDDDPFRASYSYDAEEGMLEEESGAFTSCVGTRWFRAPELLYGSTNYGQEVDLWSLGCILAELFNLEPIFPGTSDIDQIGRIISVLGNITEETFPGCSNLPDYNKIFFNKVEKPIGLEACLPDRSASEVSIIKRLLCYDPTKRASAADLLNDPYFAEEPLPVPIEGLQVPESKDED
# Method in brief: as §1
# LOC_OS07G06570-cb004 = test system: LOC_OS07G06570-cb004
# Method in brief: as §1
# LOC_OS07G07230-cb001 = test system: LOC_OS07G07230-cb001
# Method in brief: as §1
# 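Further: purified Escherichia coli-expressed rice kinase domain construct.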
# Sequence of LOC_OS06G16330-cb003 (as listed by the source): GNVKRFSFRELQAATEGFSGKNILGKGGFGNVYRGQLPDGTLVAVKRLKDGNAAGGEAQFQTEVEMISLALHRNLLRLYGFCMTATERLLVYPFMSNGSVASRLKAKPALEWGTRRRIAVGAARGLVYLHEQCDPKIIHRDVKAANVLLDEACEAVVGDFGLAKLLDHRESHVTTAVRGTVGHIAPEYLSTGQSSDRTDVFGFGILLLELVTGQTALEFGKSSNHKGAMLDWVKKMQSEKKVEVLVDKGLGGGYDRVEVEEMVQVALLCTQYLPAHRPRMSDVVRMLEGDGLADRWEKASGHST
SMILES,thermal shift delta Tm (LOC_OS04G57630-cb004),thermal shift delta Tm (LOC_OS05G07850-cb002),thermal shift delta Tm (LOC_OS05G16824-cb004),thermal shift delta Tm (LOC_OS05G28520-cb001),thermal shift delta Tm (LOC_OS05G30820-cb001),thermal shift delta Tm (LOC_OS05G43570-cb004),thermal shift delta Tm (LOC_OS06G16330-cb003),thermal shift delta Tm (LOC_OS06G22820-cb001),thermal shift delta Tm (LOC_OS07G06570-cb004),thermal shift delta Tm (LOC_OS07G07230-cb001)
CCc1ccc(/C=C2/SC(=S)NC2=O)cc1,0.22 °C,2.65 °C,-3.64 °C,1.2 °C,0.82 °C,1 °C,0.48 °C,1.04 °C,1.65 °C,0.27 °C
O=C(Nc1nccs1)C(c1cc(F)ccc1O)N1Cc2ccccc2C1=O (stereo not given),0 °C,-0.08 °C,-0.86 °C,0.12 °C,0.61 °C,-0.04 °C,-0.29 °C,0.38 °C,1.35 °C,0.63 °C
O=c1sn(-c2cccc3ccccc23)c(=O)n1Cc1ccccc1 [Tideglusib],-0.25 °C,-3.79 °C,-13.5 °C,0.99 °C,0.39 °C,0.01 °C,0.99 °C,0.6 °C,1 °C,0.27 °C
Nc1ncnc2n[nH]c(Nc3ccc(F)cc3)c12,-0.19 °C,8.51 °C,1.59 °C,0.61 °C,0.77 °C,0.52 °C,2.45 °C,0.73 °C,1.75 °C,0.82 °C
N#Cc1cnc(Nc2cc(NC[C@H]3CNCCO3)c(C(F)(F)F)cn2)cn1,0.23 °C,4.22 °C,4.42 °C,0.04 °C,0.75 °C,0.11 °C,2.23 °C,0.3 °C,1.08 °C,0.52 °C
COC(=O)c1ccc2c(c1)NC(=O)/C2=C(\Nc1ccc(N(C)C(=O)CN2CCN(C)CC2)cc1)c1ccccc1 [Nintedanib (BIBF 1120)],1.08 °C,1.57 °C,9.2 °C,0.54 °C,0.35 °C,0.43 °C,0.71 °C,0.4 °C,0.96 °C,0.42 °C
CNS(=O)(=O)Nc1nccc(Cc2c(C)c3ccc(Oc4ncccn4)cc3oc2=O)c1F,0.3 °C,0.16 °C,-1.72 °C,0.32 °C,0.47 °C,0.49 °C,0.47 °C,0.62 °C,1.63 °C,0.51 °C
CC(C)=CC[C@@H](O)C1=CC(=O)c2c(O)ccc(O)c2C1=O [Shikonin],-1.93 °C,-1.47 °C,-0.18 °C,1.58 °C,0.18 °C,0.09 °C,-1.68 °C,-0.26 °C,7.3 °C,0.21 °C
Cn1cnc(N)c2ncnc1-2 [3-Methyladenine (3-MA)],-0.01 °C,0.75 °C,-3.2 °C,0.15 °C,0.64 °C,0.46 °C,-0.06 °C,0.64 °C,0.43 °C,0.03 °C
O=c1cc(N2CCOCC2)oc2c1ccc1ccccc12,0.45 °C,0.96 °C,1.86 °C,0.42 °C,0.43 °C,0.67 °C,-3.55 °C,0.23 °C,0.63 °C,0.36 °C
Cc1nc(-c2cn3c(n2)-c2ccc(-c4cnn(C(C)(C)C(N)=O)c4)cc2OCC3)n(C(C)C)n1 [Taselisib (GDC 0032)],0.16 °C,0.89 °C,0.74 °C,0.19 °C,0.59 °C,0.36 °C,-0.08 °C,0.16 °C,1.28 °C,0.87 °C
Cc1cccc(Nc2nc(NC3CCCCC3N)ncc2C(N)=O)c1 (stereo not given),0.83 °C,7.79 °C,5.17 °C,0.36 °C,2.02 °C,0.63 °C,6.85 °C,0.81 °C,1.04 °C,0.47 °C
O=C1Cc2c([nH]c3ccc(Br)cc23)-c2ccccc2N1 [Kenpaullone],2.67 °C,7.41 °C,3.07 °C,1 °C,2.18 °C,1.21 °C,2.59 °C,0.96 °C,-0.23 °C,0.05 °C
COc1ccc(CC(=O)Nc2nc3c(s2)CCc2ccccc2-3)cc1OC,0.43 °C,1.41 °C,2.09 °C,0.12 °C,0.13 °C,0.04 °C,-0.23 °C,0.35 °C,1.1 °C,0.06 °C
O=S(=O)(c1cccc2c(I)cccc12)N1CCCNCC1,-0.05 °C,0.78 °C,1.61 °C,0.14 °C,0.08 °C,0.32 °C,0.09 °C,0.37 °C,1.9 °C,0.16 °C
CCN(C)S(=O)(=O)Nc1ccc(F)c(C(=O)c2c[nH]c3ncc(-c4cnc(C5CC5)nc4)cc23)c1F,1.47 °C,6.9 °C,1.58 °C,1.1 °C,0.45 °C,0.13 °C,1.23 °C,0.65 °C,0.34 °C,1.77 °C
COc1cc(N2CCC(N3CCN(C)CC3)CC2)ccc1Nc1ncnc(Nc2ccccc2S(=O)(=O)C(C)C)n1,-0.16 °C,9.97 °C,-1.84 °C,0.49 °C,0.53 °C,0.45 °C,2.65 °C,0.91 °C,1.77 °C,0.45 °C
COc1nccnc1NS(=O)(=O)c1ccc(NC(=O)/C=C/c2ccc([N+](=O)[O-])s2)cc1 [Necrosulfonamide],-0.33 °C,-1.15 °C,-2.3 °C,-0.14 °C,0.41 °C,0.39 °C,-0.03 °C,0.79 °C,0.22 °C,0.63 °C
CCOc1cc2ncc(C#N)c(Nc3ccc(F)c(Cl)c3)c2cc1NC(=O)/C=C/CN(C)C [Pelitinib (EKB-569)],0.32 °C,2.2 °C,-1.87 °C,-0.33 °C,0.56 °C,0.2 °C,2.16 °C,0.39 °C,0.65 °C,0.56 °C

# From the supplement of paper PMC9694430
